According to PubChem BioAssay AID1159580 (chemical genetic matrix, 2015):
“And” between values parts separate entries of the source, which are not always exact repeats. Equal values may be shown once. Screen size: about 5,500 compounds; about 2,000 (36%) were called active. Inconclusive results (about 18%) are left out. Cut-off read from the data, not from the text of the source: active = normalized growth mostly below about 0.91 (no sharp cut-off); inconclusive = no clear call, values can overlap the other calls; inactive = mostly above about 0.92. Some of the results follow.

Assay: chemical genetic growth profiling, strain panel (AID 1159580);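 note: tested at 20 µM; growth read once vehicle control cultures reached saturation at 30 °C; 1 = growth at the plate median or of vehicle wells; lower values mean less growth of the strain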
Details: S. cerevisiae deletion strains, growth OD
[1] = locus YMR307W, strain GAS1, stronger effect = lower value
[2] = locus YPL055C, strain LGE1, stronger effect = lower value

Measured: normalized growth

CC(N)Cc1c[nH]c2ccc(O)cc12 (centres undefined)
inactive: locus YAL013W, strain DEP1, stronger effect = lower value 1.02 | locus YAL040C, strain CLN3, stronger effect = lower value 1 | locus YCL061C, strain MRC1 (second series), stronger effect = lower value 1 | locus YDR363W, strain ESC2, stronger effect = lower value 1.03 | locus YER002W, strain NOP16, stronger effect = lower value 1 | [1] 1 | locus YNL153C, strain GIM3, stronger effect = lower value 1.01 | locus YNL175C, strain NOP13, stronger effect = lower value 1.01 | locus YNL197C, strain WHI3, stronger effect = lower value 1.04 | locus YNL224C, strain SQS1, stronger effect = lower value 1.02 | locus YOR083W, strain WHI5 (second series), stronger effect = lower value 1.01 | [2] 1.01

CC[C@@H](CO)NCCN[C@@H](CC)CO
inactive: locus YAL021C, strain ccr4, stronger effect = lower value 1.01 | locus YAL026C, strain drs2, stronger effect = lower value 1 | locus YAL030W, strain snc1, stronger effect = lower value 1.01 | locus YBL061C, strain skt5, stronger effect = lower value 1.02 | locus YBR009C, strain hhf1, stronger effect = lower value 1 | locus YBR021W, strain FUR4, stronger effect = lower value 1.02 | locus YBR023C, strain chs3, stronger effect = lower value 1.04 | locus YBR171W, strain sec66, stronger effect = lower value 1.02 | locus YBR229C, strain ROT2, stronger effect = lower value 1.01 | locus YBR231C, strain swc5, stronger effect = lower value 0.968 | locus YBR279W, strain paf1, stronger effect = lower value 1.02 | locus YCL011C, strain gbp2, stronger effect = lower value 1.03 | locus YCL016C, strain dcc1, stronger effect = lower value 1.04 | locus YCL029C, strain bik1, stronger effect = lower value 1 | locus YCL061C, strain MRC1, stronger effect = lower value 1.03 | locus YCL069W, strain vba3, stronger effect = lower value 1 | locus YCR088W, strain abp1, stronger effect = lower value 1.01 | locus YDL005C, strain med2, stronger effect = lower value 1 | locus YDL035C, strain GPR1, stronger effect = lower value 1.02 | locus YDL040C, strain nat1, stronger effect = lower value 1 | locus YDL074C, strain BRE1, stronger effect = lower value 1.04 | locus YDL101C, strain DUN1, stronger effect = lower value 1.02 | locus YDL134C, strain PPH21, stronger effect = lower value 1.02 | locus YDL185W, strain tfp1, stronger effect = lower value 1 | locus YDL192W, strain arf1, stronger effect = lower value 1 | locus YDR001C, strain nth1, stronger effect = lower value 1.01 | locus YDR069C, strain doa4, stronger effect = lower value 0.996 | locus YDR101C, strain arx1, stronger effect = lower value 0.987 | locus YDR137W, strain rgp1, stronger effect = lower value 1.01 | locus YDR150W, strain NUM1, stronger effect = lower value 1 | locus YDR159W, strain sac3, stronger effect = lower value 0.959 | locus YDR162C, strain NBP2, stronger effect = lower value 1.01 | locus YDR195W, strain ref2 0.964 | locus YDR297W, strain sur2, stronger effect = lower value 1.02 | locus YDR318W, strain mcm21, stronger effect = lower value 1.01 | locus YDR334W, strain swr1, stronger effect = lower value 1.01 | locus YDR335W, strain msn5, stronger effect = lower value 1.01 | locus YDR388W, stronger effect = lower value 1 | locus YDR392W, strain spt3, stronger effect = lower value 0.985 | locus YDR502C, strain sam2, stronger effect = lower value 1.03 | locus YEL003W, strain gim4, stronger effect = lower value 0.999 | locus YEL037C, strain rad23, stronger effect = lower value 1.01 | locus YEL061C, strain CIN8 (second series), stronger effect = lower value 1.01 | locus YEL061C, strain CIN8, stronger effect = lower value 1.01 | locus YER015W, strain faa2, stronger effect = lower value 1.01 | locus YER016W, strain bim1, stronger effect = lower value 0.985 | locus YER110C, stronger effect = lower value 1.01 | locus YER111C, strain swi4, stronger effect = lower value 1.01 | locus YER155C, strain BEM2 (second series), stronger effect = lower value 0.999 | locus YER155C, strain BEM2, stronger effect = lower value 1.01 | locus YER167W, strain BCK2, stronger effect = lower value 1.01 | locus YFR010W, strain ubp6, stronger effect = lower value 1 | locus YGL078C, strain dbp3, stronger effect = lower value 1 | locus YGL086W, strain mad1, stronger effect = lower value 0.988 | locus YGL167C, strain pmr1, stronger effect = lower value 1.01 | locus YGL173C, strain kem1, stronger effect = lower value 1.01 | locus YGL227W, strain vid30, stronger effect = lower value 1.02 | locus YGL240W, strain doc1, stronger effect = lower value 0.995 | locus YGL248W, strain PDE1, stronger effect = lower value 1.02 | locus YGL253W, strain hxk2, stronger effect = lower value 0.999 | locus YGR078C, strain PAC10, stronger effect = lower value 1.01 | locus YGR135W, strain pre9, stronger effect = lower value 1.04 | locus YGR229C, strain SMI1, stronger effect = lower value 1.02 | locus YGR252W, strain gcn5, stronger effect = lower value 1.04 | locus YHR013C, strain ard1, stronger effect = lower value 1.04 | locus YHR027C, strain rpn1, stronger effect = lower value 1 | locus YHR030C, strain SLT2, stronger effect = lower value 1 and 1.04 | locus YHR079C, strain IRE1 (second series), stronger effect = lower value 0.987 | locus YHR079C, strain IRE1, stronger effect = lower value 1.04 | locus YHR094C, strain hxt1, stronger effect = lower value 1.01 | locus YHR129C, strain ARP1, stronger effect = lower value 1.02 | locus YHR142W, strain chs7, stronger effect = lower value 1.02 | locus YHR200W, strain rpn10, stronger effect = lower value 1 | locus YIL066C, strain RNR3, stronger effect = lower value 1.01 | locus YIL073C, strain SPO22, stronger effect = lower value 1.02 | locus YIL125W, strain kgd1, stronger effect = lower value 1 | locus YIR030C, strain dcg1, stronger effect = lower value 1 | locus YJL092W, strain hpr5, stronger effect = lower value 1.02 | locus YJL095W, strain BCK1 (second series), stronger effect = lower value 1.02 | locus YJL095W, strain BCK1, stronger effect = lower value 1.03 and 1.02 | locus YJL115W, strain asf1, stronger effect = lower value 1.01 | locus YJL129C, strain trk1, stronger effect = lower value 1.02 | locus YJL134W, strain LCB3, stronger effect = lower value 1.02 | locus YJL154C, strain vps35, stronger effect = lower value 1 | locus YJL164C, strain tpk1, stronger effect = lower value 1.02 | locus YJL166W, strain qcr8, stronger effect = lower value 1.05 | locus YJL168C, strain set2, stronger effect = lower value 1.03 | locus YJL187C, strain SWE1 (second series), stronger effect = lower value 1.01 | locus YJL187C, strain SWE1, stronger effect = lower value 1 | locus YJR043C, strain POL32, stronger effect = lower value 1.01 | locus YJR066W, strain TOR1, stronger effect = lower value 0.909 | locus YKL009W, strain mrt4, stronger effect = lower value 0.996 | locus YKL068W, stronger effect = lower value 0.994 | locus YKL085W, strain MDH1 (second series), stronger effect = lower value 1 | locus YKL085W, strain MDH1, stronger effect = lower value 1 | locus YKL160W, strain elf1, stronger effect = lower value 1.05 | locus YKR001C, strain vps1, stronger effect = lower value 0.991 | locus YKR026C, strain gcn3, stronger effect = lower value 1.01 | locus YKR091W, strain srl3, stronger effect = lower value 1.01 | locus YLL001W, strain dnm1, stronger effect = lower value 1.05 | locus YLL026W, stronger effect = lower value 1.01 | locus YLL041C, strain sdh2, stronger effect = lower value 1 | locus YLR027C, strain aat2, stronger effect = lower value 0.992 | locus YLR039C, strain RIC1, stronger effect = lower value 1.1 | locus YLR058C, strain SHM2, stronger effect = lower value 1.02 | locus YLR102C, strain apc9, stronger effect = lower value 1 | locus YLR113W, strain HOG1, stronger effect = lower value 1.1 | locus YLR221C, strain rsa3, stronger effect = lower value 1.05 | locus YLR258W, strain gsy2, stronger effect = lower value 1.02 | locus YLR262C, strain YPT6 (second series), stronger effect = lower value 1.03 | locus YLR262C, strain YPT6, stronger effect = lower value 1.05 | locus YLR268W, strain sec22, stronger effect = lower value 0.988 | locus YLR320W, strain mms22, stronger effect = lower value 1.07 | locus YLR330W, strain CHS5, stronger effect = lower value 1.01 | locus YLR342W, strain FKS1 (second series), stronger effect = lower value 1.05 | locus YLR342W, strain FKS1, stronger effect = lower value 1.02 | locus YLR357W, strain rsc2, stronger effect = lower value 0.986 | locus YLR370C, strain arc18, stronger effect = lower value 1.02 | locus YLR371W, strain rom2, stronger effect = lower value 1.01 | locus YLR384C, strain iki3, stronger effect = lower value 1.02 | locus YLR418C, strain cdc73, stronger effect = lower value 1.01 | locus YML016C, strain PPZ1, stronger effect = lower value 1.01 | locus YML032C, strain rad52, stronger effect = lower value 1.01 | locus YML120C, strain ndi1, stronger effect = lower value 1.03 | locus YML124C, strain tub3, stronger effect = lower value 0.998 | locus YMR058W, strain fet3, stronger effect = lower value 1.01 | locus YMR078C, strain ctf18, stronger effect = lower value 1.01 | locus YMR125W, strain sto1, stronger effect = lower value 1 | locus YMR129W, stronger effect = lower value 1 | locus YMR205C, strain PFK2, stronger effect = lower value 1.05 | locus YMR223W, strain ubp8, stronger effect = lower value 1.02 | locus YMR231W, strain pep5, stronger effect = lower value 1 | locus YMR263W, strain SAP30, stronger effect = lower value 1.02 | [1] 1.01 | locus YNL067W, strain RPL9B, stronger effect = lower value 1.01 | locus YNL071W, strain lat1, stronger effect = lower value 1.02 | locus YNL183C, strain NPR1, stronger effect = lower value 1 | locus YNL209W, strain ssb2, stronger effect = lower value 1.02 | locus YNL233W, strain BNI4, stronger effect = lower value 1.02 | locus YNL248C, strain rpa49, stronger effect = lower value 0.996 | locus YNL250W, strain rad50, stronger effect = lower value 0.992 | locus YNL271C, strain bni1, stronger effect = lower value 0.995 | locus YNL298W, strain CLA4, stronger effect = lower value 1.02 | locus YNL307C, strain MCK1, stronger effect = lower value 1 | locus YNL322C, strain KRE1 (second series), stronger effect = lower value 1.04 | locus YNL322C, strain KRE1, stronger effect = lower value 1.01 | locus YNR049C, strain mso1, stronger effect = lower value 1.02 | locus YNR052C, strain pop2, stronger effect = lower value 1 | locus YOL006C, strain TOP1, stronger effect = lower value 1.01 | locus YOL012C, strain htz1 0.915 | locus YOL147C, strain pex11, stronger effect = lower value 0.997 | locus YOR001W, strain rrp6, stronger effect = lower value 0.99 | locus YOR061W, strain CKA2, stronger effect = lower value 1.01 | locus YOR069W, strain VPS5, stronger effect = lower value 1.01 | locus YOR070C, strain gyp1, stronger effect = lower value 1.01 | locus YOR080W, strain dia2, stronger effect = lower value 1 | locus YOR083W, strain WHI5, stronger effect = lower value 1.07 | locus YOR106W, strain vam3, stronger effect = lower value 1.04 | locus YOR136W, strain idh2, stronger effect = lower value 0.995 | locus YOR144C, strain elg1, stronger effect = lower value 0.996 | locus YOR184W, strain ser1, stronger effect = lower value 1.03 | locus YOR231W, strain MKK1, stronger effect = lower value 1.07 | locus YOR265W, strain rbl2, stronger effect = lower value 1.01 | locus YOR270C, strain vph1, stronger effect = lower value 1.04 | locus YOR290C, strain snf2, stronger effect = lower value 0.986 | locus YOR316C, strain cot1, stronger effect = lower value 1 | locus YPL051W, strain arl3, stronger effect = lower value 1 | [2] 1.03 | locus YPL078C, strain atp4, stronger effect = lower value 1.02 | locus YPL106C, strain sse1, stronger effect = lower value 1.03 | locus YPL240C, strain hsp82, stronger effect = lower value 1.02 | locus YPL256C, strain CLN2, stronger effect = lower value 1.03 | locus YPR119W, strain clb2, stronger effect = lower value 1 | locus YPR141C, strain kar3, stronger effect = lower value 1.01 | locus YPR163C, strain tif3, stronger effect = lower value 0.989 | locus YPR167C, strain met16, stronger effect = lower value 1 | strain wtn01, stronger effect = lower value 1
